From the supplement of paper PMC6897291

Tested on: RIVA
Experiment: growth inhibition by drug alone (1 - RLU/untreated control) (fraction); higher = stronger inhibition
Conditions: 177Lu-lilotomab satetraxetan 0 ug/ml
Procedure: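 RIVA (RI-1) ABC-DLBCL cells were pretreated or not for 18 h with 0.5 ug/ml 177Lu-lilotomab satetraxetan (600 MBq/mg), washed and seeded (3000 cells/well) on 384-well plates pre-printed with the Selleck Cambridge Cancer Compound library. Viability was read by RealTime-Glo luminescence on days 3-6 after seeding. Effect = 1 - RLU/mean RLU of the 48 untreated no-drug control wells per plate; Bliss score = (M-E)/(1-Fa).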

| Compound | growth inhibition by drug alone (10 nM, time (day): 3) | growth inhibition by drug alone (10 nM, time (day): 4) | growth inhibition by drug alone (10 nM, time (day): 5) | growth inhibition by drug alone (10 nM, time (day): 6) | growth inhibition by drug alone (100 nM, time (day): 3) | growth inhibition by drug alone (100 nM, time (day): 4) | growth inhibition by drug alone (100 nM, time (day): 5) | growth inhibition by drug alone (100 nM, time (day): 6) |
| --- | --- | --- | --- | --- | --- | --- | --- | --- |
| COc1c(C)c2c(c(O)c1C/C=C(\C)CCC(=O)O)C(=O)OC2 [Mycophenolic (Mycophenolate)] | 0.102 | 0.108 | 0.06 | -0.0787 | 0.409 | 0.362 | 0.284 | 0.202 |
| Oc1nc(-c2ccc(C(F)(F)F)cc2)nc2c1CSCC2 | -0.012 | -0.067 | -0.12 | -0.313 | -0.101 | -0.117 | -0.135 | -0.199 |
| COc1cc(Nc2ncc(F)c(Nc3ccc4c(n3)N(COP(=O)(O)O)C(=O)C(C)(C)O4)n2)cc(OC)c1OC | -0.112 | -0.134 | -0.185 | -0.286 | -0.0605 | -0.0606 | -0.107 | -0.168 |
| CCc1ccc(CCOc2ccc(CC3SC(=O)NC3=O)cc2)nc1 (stereo not given) [Pioglitazone (Actos)] | -0.15 | -0.212 | -0.202 | -0.191 | -0.391 | -0.381 | -0.369 | -0.359 |
| Nc1[nH]nc2nnc(-c3c(-c4ccccc4)nn4ccccc34)cc12 | 0.0237 | 0.104 | 0.0531 | -0.13 | -0.0641 | 0.0167 | 0.00135 | -0.0876 |
